ADAM10 inh – human ADAM10 inhibitors, primary screen, biochemical, QFRET, HTS | actives 0.62% (n = 370,000) | recombinant ADAM10, EDANS/DABCYL FRET peptide cleavage, 3 h | Disintegrin and metalloproteinase domain-containing protein 10 (Homo sapiens), O14672 | inhibition, % at 7 µM;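 active means inhibition above a per-campaign cutoff equal to the mean of compounds falling between control-based bounds plus 3 SD, cut at about 20% in these data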;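 further: 0% = DMSO wells while the 100% control is not disclosed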
sPLA2-III inh – human group III sPLA2 inhibitors, primary screen, biochemical, QFRET, BODIPY PC-A2 liposome substrate. actives 0.56% (n = 370,000). AID 743126, 2013. QFRET BODIPY PC-A2 liposome hydrolysis, fluorescence. inhibition, % at 12.2 µM. Group 3 secretory phospholipase A2 (Homo sapiens), Q9NZ20;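 active means inhibition above mean plus 3 SD of compounds lying within the high and low control bounds, cut at about 19% in these data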;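 further: 0% = median of test compound wells and 100% = no enzyme DMSO wells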
ADAM17 inh – ADAM17 inhibitors, primary screen, biochemical, QFRET; Disintegrin and metalloproteinase domain-containing protein 17 (Homo sapiens), P78536; recombinant ADAM17, EDANS/DABCYL FRET peptide cleavage; inhibition, % at 6.95 µM; actives 0.83% (n = 370,000);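 active means inhibition above the mean of compounds lying between control limits plus 3 SD, set per campaign, cut at about 8.5% in these data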;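 further: 0% = DMSO-only wells as the low control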
NR3A LBD binder – binders of NR3A ligand-binding domain, primary screen, biophysical, differential scanning fluorimetry, uHTS; actives 2.5% (n = 340,000); AID 1259313, 2017; NR3A LBD differential scanning fluorimetry, Tm shift; 0% = protein alone, 100% = glycine-bound protein; Tm shift relative to glycine control, % at 25 µM; Glutamate receptor ionotropic, NMDA 3A (GRIN3A) ligand-binding domain;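 active means melting temperature shift of at least 10% of the positive control shift, at one fixed dose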
FAS TE block – FAS thioesterase domain inhibitors, primary screen, biochemical, fluorescence intensity, uHTS; inhibition, % at 15 µM; Fatty acid synthase (Homo sapiens), P49327; recombinant FAS-TE, OMFH fluorogenic substrate, fluorescence endpoint; actives 0.67% (n = 360,000);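 active means compounds whose normalised, plate-corrected inhibition of enzyme fluorescence in the single-dose primary screen is 50% or more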;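 further: 0% = DMSO with enzyme and 100% = substrate without enzyme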
* marks the source's active call; other numbers are inactive results; nt = no result shown; ! = a repeat was not active. Sampled rows, rich in hits. Any-hit rate of the full collection: about 4.3%.

SMILES	ADAM10 inh	sPLA2-III inh	ADAM17 inh	NR3A LBD binder	FAS TE block
COc1ccc([N+](=O)[O-])cc1NC(=O)C(C)N(C)Cc1ccc(Br)cc1 (configuration not stated)	-5.9	5.0	-3.6	-5.0	41.8
CCCCNC(=O)C(=O)N/N=C/c1ccc(OCC(=O)Nc2cccc(OC)c2)c(OC)c1	6.2	-6.3	2.3	10.6*	-5.4
Cc1[nH]c2ccccc2c1C(=O)CSC(=S)N(C)C	-5.7	-6.1	-1.0	16.4*	-4.2
Cc1ccc(S(=O)(=O)NC(=S)c2ccccc2)cc1	1.2	3.6	-1.5	-1.6	-9.1
CCNc1nc(Nc2ccc(C)c(Cl)c2)c2cnn(C)c2n1	-4.0	-15.6	2.1	-2.2	14.4
O=C(Oc1ccc(Br)cc1C(=S)N1CCCCC1)c1cc([N+](=O)[O-])cc([N+](=O)[O-])c1	nt	nt	nt	0.8	53.4*
CC(=O)C12CCCCC1CC1[C@@H]3CC(C)C4=CC(=O)CC[C@]4(C)C3CC[C@@]12C (some centres not stated)	-1.1	-1.8	-4.0	22.0*	26.2
CCCNC(=O)C[C@H]1CC[C@H]2[C@@H](COc3ccc(NC(=O)c4cncs4)cc3C(=O)N2C)O1	11.8	-10.0	-7.2	nt	nt
Cc1cc(OC(C)CCN2CCC(C(O)(c3ccccc3)c3ccccc3)CC2)ccc1Br (configuration not stated)	8.8	-7.5	3.6	nt	nt
CCOC(=O)[C@]12CCCCC/C=C\1N(CCc1ccc(Cl)cc1)C(=O)[C@H]2CC(=O)N1CCOCC1	-0.6	-1.6	3.1	nt	nt
C[C@H]1[C@@H](C(=O)N2CCCC2)CC(=O)/C(=N/OCc2ccccc2)C[C@@H]1c1ccccc1	1.9	-11.9	-0.6	nt	nt
Nc1[nH]c2cc([N+](=O)[O-])ccc2c1-c1ccccn1	-1.6	-4.5	4.4	31.0*	-2.3
CN1OC[C@@H]2CN3C(=NCCc4ccccc4)Sc4ccccc4[C@@H]3C[C@@H]21	-10.9	-5.4	-4.3	nt	nt
CC(=O)Nc1ccc(S(=O)(=O)Oc2cccc(/C=C3\SC(N)=NC3=O)c2)cc1	-3.4	-17.6	-3.4	36.2*	-6.5
O=C(COc1ccc2ccccc2c1Br)NNC(=O)Nc1ccccc1	4.2	-35.6	1.4	10.4*	0.5
O=c1cc(CSc2nc3ccccc3c(=O)[nH]2)c2ccc(O)cc2o1	-103.7	-25.9	-26.3	29.4*	-2.1
O=C(COC(=O)c1c2c(nc3ccccc13)/C(=C\c1ccco1)CC2)NC1CCCC1	-30.2	1.7	-9.2	-6.1	2.4
O=C(Cc1cccs1)NC1CCCCN(Cc2cccc(Cl)c2)C1=O (configuration not stated)	4.2	-0.7	1.5	nt	nt
Cc1ccc(C(=O)N/N=C/c2ccc(-c3cccc(Cl)c3)o2)cn1	-34.5	-7.2	-14.6	0.0	8.8
COc1ccc(Nc2nc(-c3ccccc3)nc3ccccc23)cc1	-7.1	-13.5	0.9	34.2*	36.6
O=C(Nc1ccc(F)cc1)Nc1cccc(Br)c1	7.4	-19.2	3.4	43.4*	9.4
Cc1ccc(OCC(=O)O/N=C(\N)Cc2ccc(Cl)cc2)cc1	8.2	-8.9	3.1	0.9	4.2
Cc1ccccc1-c1nnc(SCc2ccccc2F)o1	-2.7	-5.1	-2.1	10.2*	23.1
O=C(O)CC/C(=C\c1ccc(Cl)c([N+](=O)[O-])c1)c1nc2ccccc2s1	0.6	-13.1	-3.8	29.9*	43.0
O=C(NNC(=O)c1cc(-c2ccc(Cl)cc2Cl)nc2ccccc12)Nc1ccccc1	-7.0	-14.2	-3.5	30.3*	38.3
CCCOc1ccc(/C=N/NC(=O)c2nnn(-c3nonc3N)c2-c2cccs2)cc1OC	-13.5	-7.6	-6.6	-1.5	20.4
C[C@H](CCCCC1(C)OCCO1)CCC(=O)N(c1ccccc1)c1ccccc1	3.6	-3.6	1.1	nt	nt

Screening data deposited in PubChem BioAssay by several laboratories.
